# High-throughput results from PubChem.
# IMPase Li cell: qHTS Assay for Identifying the Cell-Membrane Permeable IMPase Inhibitors: Potentiation with Lithium. CHO-M1 cells, IP1 TR-FRET (IP-One), carbachol + lithium. Potency, µM (titrated, usually from 59.4 µM), without a hit: top-dose activity, negative = IMPase inhibition, actives largely listed as inhibitors. actives 0.35% (n = 210,000);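 further: IP1 builds up when IMPase is blocked and the TR-FRET signal falls; potency means the concentration at half of the fitted maximal effect; plate controls were basal vehicle for no effect and high inhibitor control for full effect; nearly all actives have a fitted effect of over 50% in size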
#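 CHO-M1, 2000 cells/well, 16–30 h culture; cpd + low Li+, 30 min 37C; lysis with d2-IP1/Eu-anti-IP1 Ab, 10 min RT; TR-FRET 665/620 ratio and 620 channel; AC50 via Hill.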
# PNC assembly inh: High Content Assay for Compounds that inhibit the Assembly of the Perinucleolar Compartment; PC3M PTB-GFP, PNC prevalence imaging, 16 h; hits give low values; actives 3.1% (n = 140,000); activity change (PNC), negative = inhibition, % at 10 µM;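 active means readout at or below -70, meaning at least 70% loss of cells showing the perinucleolar compartment, a nuclear body marking cancer cells; inconclusive means readout between -30 and a set limit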;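 further: plate controls were DMSO wells for no effect and camptothecin positive control wells for full effect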
#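 Compounds are pinned in duplicate onto adhered PC3M cells stably expressing GFP-tagged PTB and incubated 16 h at 37 C. Cells are then fixed, nuclei stained with Hoechst, and PNC-positive cells counted.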
# ALDH1A1 inh: qHTS Assay for Inhibitors of Aldehyde Dehydrogenase 1 (ALDH1A1) | AID 1030, 2008 | Purified ALDH1A1, NADH fluorescence, propionaldehyde substrate | Aldehyde dehydrogenase 1A1 (Homo sapiens), P00352 | Potency, µM (series often up to 75.3 µM), without a hit: at the highest dose activity, negative = inhibition, usual class: inhibitors | actives 7.3% (n = 220,000); active means well fitted inhibition curve with a large enough effect, not every such curve was filed as active; inconclusive means small, poorly fitted or top-dose-only effect, or another doubt; inactive means no such curve, though single readings can be large or run the other way;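 further: potency means the concentration at half of the fitted maximal effect; plate controls were no enzyme wells and a reference inhibitor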
# Target sequence (P00352 whole entry, looked up): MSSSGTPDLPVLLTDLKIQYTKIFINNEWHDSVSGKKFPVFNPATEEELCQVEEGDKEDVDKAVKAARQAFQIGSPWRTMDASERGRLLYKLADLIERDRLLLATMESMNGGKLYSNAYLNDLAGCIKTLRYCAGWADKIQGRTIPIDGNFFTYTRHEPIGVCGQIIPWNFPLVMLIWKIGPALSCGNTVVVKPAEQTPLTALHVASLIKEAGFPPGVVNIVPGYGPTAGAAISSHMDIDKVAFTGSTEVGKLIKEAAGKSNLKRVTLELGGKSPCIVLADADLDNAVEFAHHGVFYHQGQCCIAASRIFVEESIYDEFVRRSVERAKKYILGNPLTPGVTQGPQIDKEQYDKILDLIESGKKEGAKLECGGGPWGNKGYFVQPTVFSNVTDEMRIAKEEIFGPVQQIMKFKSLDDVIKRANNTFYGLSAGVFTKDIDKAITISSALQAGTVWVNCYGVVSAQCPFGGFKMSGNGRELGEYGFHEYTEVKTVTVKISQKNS
# HPGD inh: qHTS Assay for Inhibitors of HPGD (15-Hydroxyprostaglandin Dehydrogenase). 15-hydroxyprostaglandin dehydrogenase [NAD(+)] (Homo sapiens), P15428. purified HPGD, NADH fluorescence kinetic, PGE2 substrate. Potency, µM, for the others: at the top dose activity change, negative = inhibition, actives largely listed as inhibitors. actives 4.3% (n = 150,000); active means well fitted inhibition curve with a large enough effect, not every such curve was filed as active; inconclusive means small, poorly fitted or top-dose-only effect, or another doubt; inactive means no such curve, though single readings can be large or run the other way; further: potency means the concentration at half of the fitted maximal effect
#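 20 nM HPGD preincubated 15 min at room temperature with compound in 50 mM Tris-HCl pH 8, 0.01% Tween 20. Started with 1 mM NAD+ and 30 uM prostaglandin E2; NADH fluorescence (360/450 nm) read 5 times over 30-s intervals, last minus first.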
# IMPase cell inh: qHTS Assay for Identifying the Cell-Membrane Permeable IMPase Inhibitors; Inositol monophosphatase 1 (Rattus norvegicus), P97697; CHO-M1 cells, IP1 accumulation, HTRF TR-FRET ratio; inhibition (IP1 accumulation), % at 46.1 µM; 120,000 tested, under 10 active; AID 901, 2007; active means well fitted curve in the direction sought with a large enough effect in the signal ratio, not every such curve was filed as active; inconclusive means small, poorly fitted or top-dose-only effect, or a change in a side signal; inactive means no such curve, though single readings can be large or run the other way; the % refers to the signal ratio;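 further: cells stimulated with carbachol in lithium chloride buffer; plate controls were DMSO basal wells for no effect and reference inhibitor wells for full effect; higher means more IMPase inhibition seen as more IP1 and lower FRET ratio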
# Target sequence (P97697 whole entry, looked up): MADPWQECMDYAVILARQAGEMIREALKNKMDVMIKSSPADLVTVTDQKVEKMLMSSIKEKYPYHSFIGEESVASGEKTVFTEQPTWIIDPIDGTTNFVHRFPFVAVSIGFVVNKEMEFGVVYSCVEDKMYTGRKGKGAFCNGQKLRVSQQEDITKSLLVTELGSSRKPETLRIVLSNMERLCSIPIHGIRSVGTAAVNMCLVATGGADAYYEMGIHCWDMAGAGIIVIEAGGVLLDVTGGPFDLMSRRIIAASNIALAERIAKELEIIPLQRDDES
#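 Measured: the HTRF emission ratio (665/620 nm) plus the 620 nm donor channel, each fitted to the Hill equation to give AC50. Cells were CHO-M1 given compounds up to 46 uM and a 30 min carbachol stimulation at 37C.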
# ALOX12 inhib: qHTS Assay for Inhibitors of 12-hLO (12-human lipoxygenase) | Polyunsaturated fatty acid lipoxygenase ALOX12 (Homo sapiens), P18054 | purified 12-hLO, xylenol orange hydroperoxide absorbance | Potency, µM (doses to about 57.1 µM), inactives show at the top dose activity change, negative = inhibition, most hits filed as inhibitors | actives 0.12% (n = 150,000) | AID 1452, 2008; further: potency means the concentration at half of the fitted maximal effect; nearly all actives have a fitted effect of over 55% in size
#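 Lipoxygenase turnover measured by absorbance at 573 and 405 nm after Fe-XO development. Human 12hLO 150 nM, arachidonate 40 uM, pH 7.0 Hepes buffer with detergent; 15 min compound preincubation, 30 min reaction.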
# Numbers without * were called inactive; ? = inconclusive; . = no result given; [ ] = remark or other dose. Only some compounds are listed: those with a hit (about 11% of all), similar ones and a draw of the others. Unless noted, the call rests on the fitted dose curve; in most records, active means well fitted curve in the direction sought with a large enough effect; inconclusive means small, poorly fitted or top-dose-only effect, or another doubt; inactive means no such curve, though single readings can be large; an effect the other way counts as inactive or inconclusive. Unless noted, on the % scale 0 is the no-effect control and ±100 the full control effect.
SMILES,IMPase Li cell,PNC assembly inh,ALDH1A1 inh,HPGD inh,IMPase cell inh,ALOX12 inhib
Cc1c(Cl)cnc(NC(=O)COC(=O)c2ccc([N+](=O)[O-])s2)c1Cl,-1.7%,?,11.2µM*,?,-6.3,-4.7%
COc1ccc2[nH]cc(CCNc3ccnc(-c4ccc(C(=O)N(C)C)cc4)n3)c2c1,14.4%,.,10.7%,.,.,.
COc1cccc(C(c2sc3ncnn3c2O)N2CC(C)OC(C)C2)c1 (configuration not stated),33.5%[38.3 µM],7.1,0.355µM*,-9.7%,1.4,2.9%
CC(NC(=O)C1CCCC1)C1CC2CCC1C2 (configuration not stated),-8.4%,15.1,-3.8%,28.2µM*,.,2.7%
CCOc1ccc(S(=O)(=O)N(CC(=O)NCCSCc2ccccc2)c2ccccc2)cc1,.,.,.,.,7.9,.
C/C(=N\NC(=O)CSc1ncccn1)c1ccc2c(c1)OCCO2,9.7%,.,?,.,.,.
O=C1CCC[C@@H](C2=CCCCC2=O)C1,.,.,10.6%[13.5 µM],.,.,.
COc1cccc(NC(=O)CC2NCCNC2=O)c1 (configuration not stated),.,.,.,.,13.5,.
CCOC(=O)c1c(NC(=O)/C=C/c2ccccc2)sc2c1CCCC2,.,.,.,.,-11.3,.
Nc1ccnc(C(F)(F)F)c1C(=O)c1ccccc1,-10.9%[38.3 µM],-81.6*,-6.8%,-8.6%,10.0,-5.6%
CCCCC/C=C\C/C=C\C/C=C\C/C=C\CCCC(=O)O[C@@H](CO)COCCCCCCCCCCCCCCCC,31.9%,.,2.0%,-7.9%,.,2.2%
O=C(Nc1ccccc1)N1CCC2(CCNCC2)CC1,1.8%,.,-4.6%,-4.9%,.,0.2%
COc1ccc(-c2nc3cnc(N4CCN(C)CC4)nc3n(Cc3cccc(OC)c3)c2=O)cc1,28.5%,.,?,.,.,.
Cc1ccc(NC(=S)Nc2cc(C(=O)O)ccc2N2CC3CC(C2)c2cccc(=O)n2C3)cc1C (configuration not stated),7.6%,.,28.2µM*,.,.,.
CC(C)(C)C(=O)NC(=O)Nc1ccccc1C(F)(F)F,.,.,5.9%,.,.,.
CSC(=NC#N)N1CCN(c2ccc([N+](=O)[O-])cc2)CC1,14.9%,.,17.8µM*,.,.,.
CC1CCCC(C)N1C(=O)c1cc(-c2cccs2)on1 (configuration not stated),4.7%,1.2,-2.5%,14.1µM*,1.3,-1.2%
CC1CCN(c2c(NCc3ccc(C(=O)NCc4cccnc4)cc3)c(=O)c2=O)CC1,5.5%,?,13.5%,?,-0.1,-7.7%
Cc1ccc2cc(/C=C(\C#N)C(N)=O)c(N3CCCCC3)nc2c1,-10.1%,-15.3,11.2µM*,-15.8%,.,3.4%
COc1ccc(C(=O)/C=C/c2ccccc2)cc1,11.9%,.,17.8µM*,-8.3%,.,-2.7%
CCN1CCCC1CN=Cc1c(O)n(-c2ccccc2)c(=O)c2ccccc12 (configuration not stated),50.7%[38.3 µM],-91.9*,?,-27.8%,2.9,-2.3%
O=C1COc2ccc(C(=O)COC(=O)c3cnc(Cl)c(Cl)c3)cc2N1,18.2%,.,1.26µM*,.,.,.
CCCCCCn1c(CN2CCN(C)CC2)nc2c1c(=O)n(C)c(=O)n2C,2.8%,-121.7*,4.1%,-14.4%,-8.1,19.3%
Clc1ccc(-c2ccc(C=Nc3ccc(N4CCOCC4)cc3)o2)cc1,-2.2%,?,3.55µM*,-7.8%,.,-14.5%
Cc1c[nH]c(=O)n(CCCN2CCN(c3ccccc3OCC(F)(F)F)CC2)c1=O,16.1%,.,3.8%,-1.6%,5.6,-3.7%
SMILES,IMPase Li cell,PNC assembly inh,ALDH1A1 inh,HPGD inh,IMPase cell inh,ALOX12 inhib
N/C(=N\OS(=O)(=O)c1ccccc1)c1ccncc1,2.8%[38.3 µM],-19.3,2.5%,-6.4%,-19.8,-0.6%
COC(=O)c1c(NC(=O)c2ccco2)sc(C)c1C,26.9%[38.3 µM],-80.7*,?,-27.8%,1.1,-5.1%
Cc1ccc(C2C3=C(CCCC3=O)Nc3[nH]c(=S)[nH]c(=O)c32)cc1 (configuration not stated),-2.4%[38.3 µM],5.9,?,10µM*,6.7,?
Cc1ccc(C(=O)NC(=S)Nc2cccc(-c3nc4ccccc4s3)c2)cc1,0.2%,-112.5*,11.2µM*,-8.1%,-14.1,-0.5%
CC(C)(C)NC(=O)c1ccncc1,4.1%[38.3 µM],-1.1,13.2%,-1.2%,-4.1,-0.1%
O=C(c1ccc(-n2cccc2)cc1)N1CCN(Cc2ccccc2)CC1,0.6%[38.3 µM],23.9,-10.1%,-11.7%,4.8,9.6%
c1csc(C(c2nnnn2C2CCCCC2)N2CCCC3(CCCCC3)C2)c1 (configuration not stated),23.1%,?,7.94µM*,-12.8%,7.7,2.4%
Cn1cccc1C(=O)N1CCC2(CCN(Cc3ccccc3)CC2)CC1,31.4%,.,1.4%,-0.9%,.,-1.2%
CCCCCCCCCCCCC/C=C/[C@@H](O)[C@H](COP(=O)([O-])OCC[N+](C)(C)C)NC(=O)CCCCCCCCCCCCCCCCC,-5.6%,.,2.5%,-1.0%,.,0.4%
CC(C)(C)NC(=O)c1ccc2c(c1)C(=O)N(C1CCCCC1)C2=O,-7.1%,-20.9,2.82µM*,-2.4%,-2.7,-0.9%
CC1(C)OC(=O)C(=CNC(=O)c2c(F)cccc2F)C(=O)O1,0.9%,.,3.5%,.,.,.
CN(C)c1ccc(-c2cncnc2N(C)Cc2ccco2)cc1,10.7%,.,?,.,.,.
O=C(CCNc1n[nH]c(=O)[nH]c1=O)N/N=C\c1cccc(OCc2ccccc2)c1,-2.7%,.,6.5%,.,.,.
CCC(C)(C)NC(=O)CN(Cc1ccccc1Cl)C(=O)CCC(=O)Nc1cc(C)ccn1,0.0%,.,14.1µM*,.,.,.
CNC1C(OC2C(O[C@@H]3C(O)C(O)[C@@H](N=C(N)N)C(O)C3N=C(N)N)OC(C)[C@@]2(O)CO)OC(CO)C(O)C1O (some centres not stated),4.2%,.,0.8%,-10.2%,.,2.7%
COc1cc([N+](=O)[O-])ccc1-c1ccc(C(=O)Nc2ccc(NC(C)=O)cc2)o1,3.7%,58.2,0.891µM*,28.2µM*,.,-9.3%
COCCNC(=O)c1noc2c1CCc1cc(OC)ccc1-2,12.8%[38.3 µM],37.4,-1.5%,25.1µM*,-7.2,-3.2%
CC1CCN(C(=O)CSc2nnc(-c3cccnc3)n2C2CCCCC2)CC1,5.4%[38.3 µM],-2.4,?,22.4µM*,-18.3,5.6%
C=C(C)Cn1c(SCC(=O)N/N=C/c2c(O)ccc3ccccc23)nc2ccccc2c1=O,3.3%,-121.5*,5.1%,-21.2%,.,4.7%
CCSc1nnc2n(-c3cccc(C)c3)c(=O)c3c4c(sc3n12)CCCC4,.,.,.,.,-3.9,.
O=C(Nc1ccccc1C(=O)NCc1ccco1)Nc1cccc2ccccc12,11.9%,.,-6.8%,.,.,.
